Experimental findings from the supplement of paper PMC11732987, “Enantioselective OTUD7B fragment discovery through chemoproteomics screening and high-throughput optimisation” (Communications Chemistry, 2025) are described below.

A number with no mark means an inactive call.

What all share (assay): log2 ratio of Biotin-Ahx-Ub-VS probe labelling (fragment/DMSO); higher = less target engagement (more negative = stronger competition), active = hit call of the paper (q ≤ 0.05, log2 ratio ≤ -1)
Holding throughout (details): compound concentration: 200 uM; treatment time: 3 h

The target in one assay is UniProt O00507. Put shortly:
(§1)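 Values give the average log2 ratio of fragment to vehicle, assessed by unpaired t-test on global-median-normalised Spectronaut label-free quantities. Proteins needed ≥2 unique peptides. HEK293T lysate (495 µg per sample) was treated in triplicate with fragment at 200 µM or vehicle for 3 h and then with Biotin-Ahx-Ub-VS at 0.5 µM final for 1 h. Labelled DUBs were NeutrAvidin-enriched, digested and run by diaPASEF LC-MS/MS.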

The next assay addresses UniProt P51784. Put shortly: as §1
In the next assay the target is T1, UniProt Q5T2D3.
T1 sequence (whole entry): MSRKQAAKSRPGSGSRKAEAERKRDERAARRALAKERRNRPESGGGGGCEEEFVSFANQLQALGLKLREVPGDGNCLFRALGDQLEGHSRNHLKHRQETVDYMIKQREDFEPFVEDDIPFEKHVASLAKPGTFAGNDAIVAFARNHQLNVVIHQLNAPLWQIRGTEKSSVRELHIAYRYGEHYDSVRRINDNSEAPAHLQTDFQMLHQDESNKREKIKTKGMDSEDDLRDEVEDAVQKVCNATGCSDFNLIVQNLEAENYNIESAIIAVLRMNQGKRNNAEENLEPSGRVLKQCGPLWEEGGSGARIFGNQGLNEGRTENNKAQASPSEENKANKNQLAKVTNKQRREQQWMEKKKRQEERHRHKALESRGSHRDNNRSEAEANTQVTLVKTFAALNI
The method, boiled down:
as §1

The next assay addresses T2, UniProt Q8TE49.
T2 sequence (whole entry): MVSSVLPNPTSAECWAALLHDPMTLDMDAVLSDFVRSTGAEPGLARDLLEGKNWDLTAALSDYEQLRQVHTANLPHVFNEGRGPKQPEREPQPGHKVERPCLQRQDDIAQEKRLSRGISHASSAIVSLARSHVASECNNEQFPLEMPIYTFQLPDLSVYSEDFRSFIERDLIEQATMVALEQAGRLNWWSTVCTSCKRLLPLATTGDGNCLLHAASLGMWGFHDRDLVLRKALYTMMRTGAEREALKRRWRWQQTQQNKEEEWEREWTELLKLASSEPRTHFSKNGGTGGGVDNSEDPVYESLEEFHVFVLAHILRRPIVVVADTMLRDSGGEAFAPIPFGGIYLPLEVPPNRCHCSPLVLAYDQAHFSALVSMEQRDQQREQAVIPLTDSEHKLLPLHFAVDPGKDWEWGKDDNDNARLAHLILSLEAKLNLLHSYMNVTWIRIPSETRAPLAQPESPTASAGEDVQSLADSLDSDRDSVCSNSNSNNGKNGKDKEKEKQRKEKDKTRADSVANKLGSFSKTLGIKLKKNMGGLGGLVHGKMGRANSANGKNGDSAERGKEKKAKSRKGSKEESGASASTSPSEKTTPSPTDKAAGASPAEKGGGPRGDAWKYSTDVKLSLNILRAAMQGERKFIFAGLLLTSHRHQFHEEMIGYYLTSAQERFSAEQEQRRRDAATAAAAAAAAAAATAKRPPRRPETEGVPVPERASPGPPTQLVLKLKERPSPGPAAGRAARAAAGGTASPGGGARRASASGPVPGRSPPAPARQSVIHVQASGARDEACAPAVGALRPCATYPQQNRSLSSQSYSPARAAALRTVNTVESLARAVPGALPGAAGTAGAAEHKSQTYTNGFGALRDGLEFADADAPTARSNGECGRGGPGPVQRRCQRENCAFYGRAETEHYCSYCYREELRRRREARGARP
Put shortly:
as §1

Another assay has as its target T3, UniProt Q9P2H5.
T3 sequence (whole entry): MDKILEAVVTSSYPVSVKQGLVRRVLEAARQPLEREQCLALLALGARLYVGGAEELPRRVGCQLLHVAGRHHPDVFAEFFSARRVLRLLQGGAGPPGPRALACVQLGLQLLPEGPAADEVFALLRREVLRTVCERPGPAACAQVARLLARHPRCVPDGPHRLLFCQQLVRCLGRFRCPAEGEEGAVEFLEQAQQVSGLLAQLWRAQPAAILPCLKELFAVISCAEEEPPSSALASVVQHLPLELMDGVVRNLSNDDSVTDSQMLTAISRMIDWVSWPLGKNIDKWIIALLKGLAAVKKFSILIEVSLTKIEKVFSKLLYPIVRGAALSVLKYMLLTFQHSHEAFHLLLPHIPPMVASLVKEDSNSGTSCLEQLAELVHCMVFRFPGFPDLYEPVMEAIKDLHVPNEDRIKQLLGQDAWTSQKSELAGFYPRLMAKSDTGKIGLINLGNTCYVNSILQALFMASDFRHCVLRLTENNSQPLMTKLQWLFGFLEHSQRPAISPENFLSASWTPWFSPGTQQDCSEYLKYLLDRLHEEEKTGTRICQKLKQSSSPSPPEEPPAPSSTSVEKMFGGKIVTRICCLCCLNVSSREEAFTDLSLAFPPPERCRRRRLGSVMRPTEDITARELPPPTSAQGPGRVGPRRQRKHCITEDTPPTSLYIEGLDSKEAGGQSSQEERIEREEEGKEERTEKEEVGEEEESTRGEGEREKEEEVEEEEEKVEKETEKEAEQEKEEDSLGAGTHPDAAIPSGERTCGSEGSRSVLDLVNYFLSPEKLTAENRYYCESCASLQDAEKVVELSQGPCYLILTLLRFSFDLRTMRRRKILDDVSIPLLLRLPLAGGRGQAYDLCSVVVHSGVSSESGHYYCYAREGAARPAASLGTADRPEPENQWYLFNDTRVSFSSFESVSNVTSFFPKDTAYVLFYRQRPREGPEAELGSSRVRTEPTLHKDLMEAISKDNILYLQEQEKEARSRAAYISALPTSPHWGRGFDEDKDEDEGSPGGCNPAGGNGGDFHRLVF
The method, boiled down:
as §1

The target of the next assay is T4, UniProt Q9UGI0.
T4 sequence (whole entry): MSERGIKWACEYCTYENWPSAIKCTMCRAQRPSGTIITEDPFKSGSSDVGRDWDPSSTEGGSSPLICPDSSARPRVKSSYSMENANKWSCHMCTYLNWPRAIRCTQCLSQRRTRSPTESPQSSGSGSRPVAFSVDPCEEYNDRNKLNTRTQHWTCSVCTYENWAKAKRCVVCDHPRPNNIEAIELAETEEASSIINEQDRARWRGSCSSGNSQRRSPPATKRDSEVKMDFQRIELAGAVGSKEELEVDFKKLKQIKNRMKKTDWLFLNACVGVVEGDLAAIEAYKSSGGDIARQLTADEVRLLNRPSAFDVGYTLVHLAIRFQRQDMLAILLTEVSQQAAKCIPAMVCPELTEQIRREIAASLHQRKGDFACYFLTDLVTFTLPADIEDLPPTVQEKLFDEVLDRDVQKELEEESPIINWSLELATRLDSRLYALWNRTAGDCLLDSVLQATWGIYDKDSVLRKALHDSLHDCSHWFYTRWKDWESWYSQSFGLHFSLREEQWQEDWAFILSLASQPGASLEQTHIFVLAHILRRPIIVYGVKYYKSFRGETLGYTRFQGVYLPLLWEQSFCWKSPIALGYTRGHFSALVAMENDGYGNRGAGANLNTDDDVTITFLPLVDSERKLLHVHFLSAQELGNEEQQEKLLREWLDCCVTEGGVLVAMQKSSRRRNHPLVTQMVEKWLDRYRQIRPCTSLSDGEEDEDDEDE
The method, boiled down:
as §1

In another assay the target is T5, YOD1 (UniProt Q5VVQ6).
T5 sequence (whole entry): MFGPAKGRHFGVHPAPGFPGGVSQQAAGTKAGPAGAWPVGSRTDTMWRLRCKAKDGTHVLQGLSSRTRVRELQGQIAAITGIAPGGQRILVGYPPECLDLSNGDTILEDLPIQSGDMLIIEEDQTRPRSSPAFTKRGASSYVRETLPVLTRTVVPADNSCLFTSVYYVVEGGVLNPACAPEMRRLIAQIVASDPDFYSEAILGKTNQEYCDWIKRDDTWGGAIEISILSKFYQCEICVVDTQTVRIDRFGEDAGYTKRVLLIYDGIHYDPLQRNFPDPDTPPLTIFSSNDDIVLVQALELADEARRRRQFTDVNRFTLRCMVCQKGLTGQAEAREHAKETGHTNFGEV
Put shortly:
as §1

Sequence of UniProt O00507 (O00507 whole entry, the tested form may be a part): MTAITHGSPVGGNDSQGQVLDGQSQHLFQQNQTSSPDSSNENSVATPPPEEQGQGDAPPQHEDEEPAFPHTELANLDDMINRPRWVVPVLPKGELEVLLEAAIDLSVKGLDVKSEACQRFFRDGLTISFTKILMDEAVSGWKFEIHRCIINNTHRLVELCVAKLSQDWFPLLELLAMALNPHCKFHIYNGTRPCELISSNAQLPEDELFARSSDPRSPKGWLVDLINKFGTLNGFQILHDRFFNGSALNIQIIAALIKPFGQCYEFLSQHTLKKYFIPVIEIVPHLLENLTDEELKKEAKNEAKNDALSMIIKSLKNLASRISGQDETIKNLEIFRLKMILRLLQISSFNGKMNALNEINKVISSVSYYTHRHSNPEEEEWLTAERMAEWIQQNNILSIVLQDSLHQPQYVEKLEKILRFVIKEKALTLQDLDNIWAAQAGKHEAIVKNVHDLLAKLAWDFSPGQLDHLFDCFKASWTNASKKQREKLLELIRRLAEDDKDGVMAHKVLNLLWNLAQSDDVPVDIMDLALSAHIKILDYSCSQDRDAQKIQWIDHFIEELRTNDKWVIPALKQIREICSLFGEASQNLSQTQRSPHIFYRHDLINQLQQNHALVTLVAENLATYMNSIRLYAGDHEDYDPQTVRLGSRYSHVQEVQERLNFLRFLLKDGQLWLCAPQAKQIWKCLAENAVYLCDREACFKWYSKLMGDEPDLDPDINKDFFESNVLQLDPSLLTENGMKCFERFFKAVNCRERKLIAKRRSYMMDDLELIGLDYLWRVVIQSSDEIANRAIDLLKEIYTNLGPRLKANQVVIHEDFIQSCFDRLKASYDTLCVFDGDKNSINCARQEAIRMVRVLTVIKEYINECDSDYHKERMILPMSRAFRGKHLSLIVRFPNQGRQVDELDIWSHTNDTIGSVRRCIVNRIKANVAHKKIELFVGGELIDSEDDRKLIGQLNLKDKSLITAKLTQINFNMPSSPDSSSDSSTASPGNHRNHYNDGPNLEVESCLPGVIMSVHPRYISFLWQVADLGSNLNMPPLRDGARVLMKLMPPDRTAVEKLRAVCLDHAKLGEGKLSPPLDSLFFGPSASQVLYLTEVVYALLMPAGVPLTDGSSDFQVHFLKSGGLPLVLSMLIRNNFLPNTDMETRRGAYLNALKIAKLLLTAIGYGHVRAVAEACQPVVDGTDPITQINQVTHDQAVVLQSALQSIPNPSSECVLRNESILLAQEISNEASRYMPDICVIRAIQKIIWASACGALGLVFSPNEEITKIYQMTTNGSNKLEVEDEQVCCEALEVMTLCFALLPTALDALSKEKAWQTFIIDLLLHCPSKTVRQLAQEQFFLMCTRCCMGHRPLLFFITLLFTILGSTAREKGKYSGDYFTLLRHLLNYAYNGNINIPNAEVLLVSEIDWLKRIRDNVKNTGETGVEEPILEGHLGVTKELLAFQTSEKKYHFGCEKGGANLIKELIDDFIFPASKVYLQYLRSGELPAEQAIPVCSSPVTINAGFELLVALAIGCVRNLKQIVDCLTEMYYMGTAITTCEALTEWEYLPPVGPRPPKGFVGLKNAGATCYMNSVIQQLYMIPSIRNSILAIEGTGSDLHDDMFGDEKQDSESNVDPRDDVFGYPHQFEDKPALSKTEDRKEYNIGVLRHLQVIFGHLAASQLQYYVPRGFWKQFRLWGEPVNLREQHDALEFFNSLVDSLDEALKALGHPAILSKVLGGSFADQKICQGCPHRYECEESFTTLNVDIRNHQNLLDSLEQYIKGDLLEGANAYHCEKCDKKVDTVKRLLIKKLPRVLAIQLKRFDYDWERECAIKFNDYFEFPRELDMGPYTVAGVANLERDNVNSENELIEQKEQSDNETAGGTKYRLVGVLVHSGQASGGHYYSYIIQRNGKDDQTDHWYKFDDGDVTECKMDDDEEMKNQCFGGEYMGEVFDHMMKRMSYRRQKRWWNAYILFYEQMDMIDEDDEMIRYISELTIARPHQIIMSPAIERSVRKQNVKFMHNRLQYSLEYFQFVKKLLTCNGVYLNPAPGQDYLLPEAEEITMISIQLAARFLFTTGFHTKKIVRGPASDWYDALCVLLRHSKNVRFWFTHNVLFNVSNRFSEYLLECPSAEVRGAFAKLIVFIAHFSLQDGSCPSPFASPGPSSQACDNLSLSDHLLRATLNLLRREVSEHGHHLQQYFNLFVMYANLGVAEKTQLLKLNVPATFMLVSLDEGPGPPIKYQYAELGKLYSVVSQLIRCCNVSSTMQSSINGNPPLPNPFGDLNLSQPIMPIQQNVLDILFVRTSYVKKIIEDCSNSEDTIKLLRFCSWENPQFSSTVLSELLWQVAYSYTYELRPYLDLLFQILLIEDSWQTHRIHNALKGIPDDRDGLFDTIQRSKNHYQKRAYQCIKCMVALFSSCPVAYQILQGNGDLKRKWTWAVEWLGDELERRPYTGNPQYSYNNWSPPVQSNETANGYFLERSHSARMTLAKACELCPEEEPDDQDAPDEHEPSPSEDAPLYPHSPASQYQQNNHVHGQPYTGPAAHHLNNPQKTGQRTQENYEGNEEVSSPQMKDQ
Sequence of UniProt P51784 (P51784 whole entry): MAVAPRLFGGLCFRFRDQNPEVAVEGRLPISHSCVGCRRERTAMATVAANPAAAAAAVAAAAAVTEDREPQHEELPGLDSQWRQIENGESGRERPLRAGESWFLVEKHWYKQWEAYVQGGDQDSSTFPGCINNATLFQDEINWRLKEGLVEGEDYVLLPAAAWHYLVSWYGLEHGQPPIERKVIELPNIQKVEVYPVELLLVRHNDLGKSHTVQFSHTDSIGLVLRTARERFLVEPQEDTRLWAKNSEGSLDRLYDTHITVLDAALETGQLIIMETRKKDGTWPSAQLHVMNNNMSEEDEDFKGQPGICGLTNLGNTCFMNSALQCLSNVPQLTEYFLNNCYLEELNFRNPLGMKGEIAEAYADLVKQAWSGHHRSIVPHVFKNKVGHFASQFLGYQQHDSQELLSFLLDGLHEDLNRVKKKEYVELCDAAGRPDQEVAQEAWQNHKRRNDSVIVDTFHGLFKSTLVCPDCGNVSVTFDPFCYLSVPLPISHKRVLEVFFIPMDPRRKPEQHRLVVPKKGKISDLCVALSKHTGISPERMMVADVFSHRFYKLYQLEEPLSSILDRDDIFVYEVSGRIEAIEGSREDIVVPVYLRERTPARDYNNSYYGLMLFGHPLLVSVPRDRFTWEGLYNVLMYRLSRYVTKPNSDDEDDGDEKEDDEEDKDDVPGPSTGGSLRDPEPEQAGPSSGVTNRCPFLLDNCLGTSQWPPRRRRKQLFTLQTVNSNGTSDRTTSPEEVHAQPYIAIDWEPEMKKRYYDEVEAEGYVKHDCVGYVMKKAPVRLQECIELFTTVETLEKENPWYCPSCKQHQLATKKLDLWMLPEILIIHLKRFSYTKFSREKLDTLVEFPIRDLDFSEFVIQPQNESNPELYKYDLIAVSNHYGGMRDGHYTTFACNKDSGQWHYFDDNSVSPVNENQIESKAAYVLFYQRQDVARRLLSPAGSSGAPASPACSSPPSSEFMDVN

Turning to `Cc1nc(CN2CCCN(C(=O)CCl)CC2)no1.Cl`, the “log2 ratio of Biotin-Ahx-Ub-VS probe labelling” value (from here on “log2 ratio”) is 0.543 with UniProt O00507; 0.151 in the assay with UniProt P51784; -0.111 with UniProt Q5T2D3; 0.0982 with UniProt Q8TE49; -0.193 with UniProt Q9P2H5; 0.143 with UniProt Q9UGI0. In addition, the “log2 ratio” value in the assay with YOD1 was 0.273.

Consider `CC(NC(=O)CCl)c1csc(-c2ccccc2)n1.Cl` (stereo not given), for which the “log2 ratio” value in the assay with UniProt O00507 is -0.472; with UniProt P51784, -0.138; with UniProt Q5T2D3 it was -0.671; with UniProt Q8TE49, -1.08 (active); with UniProt Q9P2H5, -0.482; in the assay with UniProt Q9UGI0, -0.494. Further, the “log2 ratio” value with YOD1 is -0.459.

With `O=C(CCl)N1CCN(C(=O)N2CCCCC2)CC1`, the “log2 ratio” value with UniProt O00507 is -1.18 (active); with UniProt P51784, -0.772; with UniProt Q5T2D3, -0.618; with UniProt Q8TE49, -0.968; in the assay with UniProt Q9P2H5, -0.897; with UniProt Q9UGI0 it was -1.27 (active). Further, in the assay with YOD1, the “log2 ratio” value was -0.827.

For `O=C(CCl)N1CCOCCC1c1ccccc1` (stereo not given), the “log2 ratio” value with UniProt O00507 is -0.114; with UniProt P51784 it was 0.0584; with UniProt Q5T2D3, -0.173; with UniProt Q8TE49, -0.54; with UniProt Q9P2H5, -0.305; with UniProt Q9UGI0 it was -0.25. In addition, the “log2 ratio” value with YOD1 was 0.199.

`O=C(CCl)N1CCC(C(O)c2ccc(F)cc2)CC1` (stereo not given): the “log2 ratio” value with UniProt O00507 was -0.0622; in the assay with UniProt P51784, 0.5; with UniProt Q5T2D3, -0.0566; with UniProt Q8TE49, -0.301; with UniProt Q9P2H5 it was 0.167; in the assay with UniProt Q9UGI0 it was -0.181. Also, in the assay with YOD1, the “log2 ratio” value is -0.00174.

In the case of `O=C(CCl)N1CCN(C(=O)Nc2ccccc2)CC1`, the “log2 ratio” value with UniProt O00507 was 0.452; in the assay with UniProt P51784, 0.16; with UniProt Q5T2D3 it was -0.132; with UniProt Q8TE49, -0.337; in the assay with UniProt Q9P2H5 it was -0.158; with UniProt Q9UGI0, 0.0377. Further, in the assay with YOD1, the “log2 ratio” value was 0.444.

In the case of `O=C(CCl)NCc1ccc(Cl)cc1`, the “log2 ratio” value with UniProt O00507 is 0.318; with UniProt P51784 it was 0.0262; in the assay with UniProt Q5T2D3 it was -0.0567; with UniProt Q8TE49, -0.395; in the assay with UniProt Q9P2H5, 0.00401; in the assay with UniProt Q9UGI0, -0.0432. Besides, the “log2 ratio” value with YOD1 is 0.238.

For the compound `Cl.Cn1cnc2cc(CNC(=O)CCl)ccc21`, the “log2 ratio” value in the assay with UniProt O00507 is 0.245; with UniProt P51784 it was -0.209; with UniProt Q5T2D3 it was -0.0728; in the assay with UniProt Q8TE49, -0.354; in the assay with UniProt Q9P2H5 it was -0.126; with UniProt Q9UGI0, -0.308. For the same compound, in the assay with YOD1, the “log2 ratio” value was 0.0476.

Turning to `CN(C)C(=O)c1ccc(CNC(=O)CCl)cc1`, the “log2 ratio” value with UniProt O00507 was 0.565; in the assay with UniProt P51784 it was 0.0173; in the assay with UniProt Q5T2D3 it was -0.167; with UniProt Q8TE49, -0.516; in the assay with UniProt Q9P2H5, -0.0353; in the assay with UniProt Q9UGI0, -0.474. Besides, in the assay with YOD1, the “log2 ratio” value was 0.0763.

Consider `Cc1ccccc1CN(C)C(=O)CCl`, for which the “log2 ratio” value with UniProt O00507 is -1.06 (active); in the assay with UniProt P51784, -0.62; in the assay with UniProt Q5T2D3, -0.704; with UniProt Q8TE49, -1.06 (active); with UniProt Q9P2H5, -0.712; with UniProt Q9UGI0, -1.3 (active). For the same compound, the “log2 ratio” value with YOD1 is -0.638.
